In the library only some 2.3% were active in any assay of this set; here they are far more common.
CHT PAM: allosteric activators of human choline transporter CHT | Q9GZV3 | B-score at 10 µM | actives 0.49% (n = 310,000) | CHT-expressing cells, membrane potential dye, choline EC20; stronger effect = higher value; LV-AA mutant CHT in HEK293 cells | AID 488977;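 active means initial fluorescence not abnormally high and integrated response B-score, plate-corrected, over 3 SD above library mean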
Target sequence (Q9GZV3 whole entry, looked up): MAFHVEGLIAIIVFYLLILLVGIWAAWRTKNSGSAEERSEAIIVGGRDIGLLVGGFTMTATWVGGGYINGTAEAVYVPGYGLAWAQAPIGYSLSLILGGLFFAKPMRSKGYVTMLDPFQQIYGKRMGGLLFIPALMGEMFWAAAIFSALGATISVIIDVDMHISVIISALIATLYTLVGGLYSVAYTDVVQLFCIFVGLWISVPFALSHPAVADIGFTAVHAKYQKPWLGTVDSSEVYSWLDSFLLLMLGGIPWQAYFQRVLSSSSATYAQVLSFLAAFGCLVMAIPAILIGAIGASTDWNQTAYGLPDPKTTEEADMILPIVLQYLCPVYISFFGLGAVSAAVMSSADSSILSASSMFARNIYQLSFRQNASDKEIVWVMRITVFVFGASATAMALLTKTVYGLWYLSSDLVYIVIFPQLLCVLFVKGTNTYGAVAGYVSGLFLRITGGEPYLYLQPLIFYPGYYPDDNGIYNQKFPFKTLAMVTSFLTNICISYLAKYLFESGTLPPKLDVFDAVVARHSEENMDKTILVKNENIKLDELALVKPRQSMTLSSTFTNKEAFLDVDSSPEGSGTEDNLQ
TMEM16A act: activators or potentiators of mouse TMEM16A chloride channel | Q8BHY3 | HEK293 TMEM16A/YFP-H148Q/I152L, iodide quench fluorescence; stronger effect = lower value | actives 0.3% (n = 340,000) | B-score at 10 µM | AID 623877;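 active means fluorescence-ratio B-score plate-corrected deviation score at least 3 library SD below zero, with starting fluorescence score within 5 deviations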;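 further: channel opened by trigger with iodide after compound preincubation; score built on the fluorescence ratio of max minus min over baseline; more negative score means more quench and so TMEM16A activation or potentiation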
CHT block: inhibitors of human choline transporter CHT; Q9GZV3; CHT-expressing cells, membrane potential dye, choline response; stronger effect = lower value; B-score at 10 µM; actives 0.86% (n = 310,000); AID 488975;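 active means B-score over 3 SD under the library average, and starting fluorescence ratio not unusually high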;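 further: choline stimulus applied at its EC90 after an EC20 pre-addition; B-score computed on integrated fluorescence ratio after choline addition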
TMEM16A inh: inhibitors of mouse TMEM16A calcium-activated chloride channel | actives 1.2% (n = 310,000) | normalized B-score (activity score, 25-100; higher = stronger inhibition) at 10 µM | AID 588511 | Q8BHY3 | HEK293 TMEM16A/YFP iodide influx fluorescence, ionomycin;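 active means ratio plate-corrected score three or more library SD toward inhibition, starting fluorescence score within five deviations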;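 further: score derived from kinetic fluorescence span divided by baseline fluorescence per well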
CHT block conf: confirmation of human choline transporter CHT inhibitors | CHT-expressing cells, choline membrane potential dye; LV-to-AA substituted CHT, HEK293 cells | AID 493221 | actives 70% (n = 2,400) | CHT activity remaining % of control (stronger effect = lower value), % at 10 µM | shares compounds with CHT block;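 active means choline transporter activity left, mean of duplicates at 10 µM, below buffer-only control mean minus 3 SD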;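 further: depolarization triggered by choline at its EC90 following an EC20 pre-addition; 0% = hemicholinium-3 full block and 100% = buffer-only control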
HEK293 CHT ctr: counter-screen for CHT inhibitors: effect in parental HEK293 cells; membrane potential ratio readout (active if shifted either direction beyond buffer ±3SD; no single direction) at 10 µM; shares compounds with CHT block; actives 4% (n = 2,400); membrane potential dye, choline response; active = decrease or increase beyond buffer ±3SD; AID 493222;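 further: parental cells lack the transporter so any hit is non-specific; ratio is peak minus trough fluorescence over baseline after EC90 choline challenge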
The depositor's hits bear a star.

Screening COc1ccccc1CC(=O)NN1C(=O)c2ccccc2C1=O returned CHT PAM inactive, TMEM16A act inactive, CHT block inactive and TMEM16A inh inactive.
CN1CC(=O)Nc2ccc([N+](=O)[O-])cc2C1=O was read as CHT PAM inactive, TMEM16A act inactive, CHT block inactive and TMEM16A inh inactive.
`COc1ccc(Br)cc1C(=O)NC(=S)Nc1ccc(Cl)c(C(=O)O)c1` gave CHT PAM inactive, TMEM16A act inactive, CHT block inactive, TMEM16A inh inactive, CHT block conf 58%* and HEK293 CHT ctr inactive.
Screening O=C(O)c1ccc(N=Cc2c(O)ccc3ccccc23)cc1 returned CHT PAM inactive, TMEM16A act inactive, CHT block inactive and TMEM16A inh inactive.
COc1ccc(CCC(=O)NCCCNC(=O)CCc2ccc(OC)cc2)cc1 was read as CHT PAM inactive, TMEM16A act inactive, CHT block inactive and TMEM16A inh inactive.
Screening Cc1ccc(C(=O)N/C(=C\c2cccs2)c2nc3ccccc3[nH]2)cc1 returned CHT PAM inactive, TMEM16A act inactive, CHT block -5*, TMEM16A inh inactive, CHT block conf 64%* and HEK293 CHT ctr inactive.
CCN1CCN(C(=O)C2=CC(c3ccc(C)cc3)=NS(=O)(=O)N2C)CC1 was read as CHT PAM inactive, TMEM16A act inactive, CHT block -6.6*, TMEM16A inh inactive, CHT block conf inactive and HEK293 CHT ctr inactive.
`CCOc1ccc(NC(=O)CN(C)C(=O)c2ccc(OCC3CCCO3)cc2)cc1OCC` (centres undefined) gave CHT PAM inactive, TMEM16A act inactive, CHT block inactive and TMEM16A inh inactive.
CCCc1nnc(NC(=O)c2nc(S(=O)(=O)Cc3ccc(C)cc3)ncc2Cl)s1 was read as CHT PAM inactive, TMEM16A act inactive, CHT block -7.4*, TMEM16A inh inactive, CHT block conf 7.6%* and HEK293 CHT ctr inactive.
For COc1ccc(-c2csc(NCc3ccco3)n2)cc1C the results were CHT PAM inactive, TMEM16A act inactive, CHT block inactive and TMEM16A inh inactive.
Screening CCn1c(COc2ccc(=O)n(-c3ccccc3)n2)nnc1SCc1ccc(OC)cc1 returned CHT PAM inactive, TMEM16A act inactive, CHT block -5.3*, TMEM16A inh inactive, CHT block conf inactive and HEK293 CHT ctr inactive.
Screening S=c1nc(-c2ccco2)[nH][nH]1 returned CHT PAM inactive, TMEM16A act inactive, CHT block -5.4*, TMEM16A inh inactive, CHT block conf 48%* and HEK293 CHT ctr inactive.
For CC(C)n1nnnc1C(c1ccc(F)cc1)N1CCN(C2CCCC2)CC1 (centres undefined) the results were TMEM16A act inactive.
`Cc1ccc(Oc2ccc(NC(=O)Cn3ccsc3=N)cc2)cc1` gave CHT PAM inactive, TMEM16A act inactive, CHT block -7.9*, TMEM16A inh inactive, CHT block conf 16%* and HEK293 CHT ctr inactive.
Screening C(#Cc1ccccc1)C[N+]1(CC#Cc2ccccc2)CCCCC1 returned CHT PAM inactive, TMEM16A act inactive, CHT block inactive and TMEM16A inh inactive.
`O=[N+]([O-])c1cc(C(F)(F)F)cc([N+](=O)[O-])c1N1CCCNCC1` gave CHT PAM inactive, TMEM16A act inactive, CHT block -8.8*, TMEM16A inh inactive, CHT block conf 16%* and HEK293 CHT ctr inactive.
For CCOC(=O)c1ccc(NC(=O)c2cc(S(=O)(=O)N3CCOCC3)cn2C)cc1 the results were CHT PAM inactive, TMEM16A act inactive, CHT block inactive and TMEM16A inh inactive.
Screening O=C(NCCCN1CCOCC1)C1CCN(S(=O)(=O)c2cccc(C(F)(F)F)c2)CC1 returned TMEM16A act inactive.
`COc1ccc(NC(=O)CN(C2CCCCC2)S(C)(=O)=O)cc1OC` gave CHT PAM inactive, TMEM16A act inactive, CHT block inactive and TMEM16A inh inactive.
For O=C(CCSc1nc(-c2ccco2)cc(C(F)(F)F)n1)NCc1cccs1 the results were CHT PAM inactive, TMEM16A act inactive, CHT block inactive and TMEM16A inh inactive.
`CCC1(C)Cc2c(sc3nnn(CC(=O)Nc4ccccc4)c(=O)c23)CO1` (centres undefined) gave CHT PAM inactive, TMEM16A act inactive, CHT block inactive, TMEM16A inh inactive, CHT block conf 58%* and HEK293 CHT ctr inactive.
Screening CC(=O)Nc1ccc(-c2csc(NNC(=O)c3ccc(C)cc3)n2)cc1 returned CHT PAM inactive, TMEM16A act inactive, CHT block inactive and TMEM16A inh inactive.
`O=C(CCCc1nc2ccccc2s1)Nc1ccc(N2CCOCC2)cc1` gave CHT PAM inactive, TMEM16A act inactive, CHT block -6.7*, TMEM16A inh inactive, CHT block conf inactive and HEK293 CHT ctr inactive.
Cc1nn(Cc2ccccc2Cl)c(C)c1NC(=O)c1noc2c1CCCCC2 was read as CHT PAM inactive, TMEM16A act inactive, CHT block -5.7*, TMEM16A inh inactive, CHT block conf 41%* and HEK293 CHT ctr inactive.
Screening Cc1ccc(NC(=O)CN(C)C(=O)COC(=O)CNS(=O)(=O)c2ccc(Br)cc2Cl)cc1 returned CHT PAM inactive, TMEM16A act -8.1*, CHT block -6.3*, TMEM16A inh inactive, CHT block conf 67%* and HEK293 CHT ctr inactive.
CCN1CCN(C(=O)C2=CC(c3ccc(OC)cc3)=NS(=O)(=O)N2C)CC1 was read as CHT PAM inactive, TMEM16A act inactive, CHT block inactive and TMEM16A inh inactive.
For Cc1cc(C(=O)CSc2n[nH]c(N)n2)c(C)n1-c1cc(F)ccc1F the results were CHT PAM inactive, TMEM16A act inactive, CHT block -7.1*, TMEM16A inh inactive, CHT block conf 52%* and HEK293 CHT ctr inactive.
`O=C(CN1C(=O)S/C(=C\c2cccc(Cl)c2)C1=O)NCCCn1ccnc1` gave CHT PAM inactive, TMEM16A act inactive, CHT block -5.8*, TMEM16A inh inactive, CHT block conf 56%* and HEK293 CHT ctr inactive.
`CCc1ccc(Nc2n[n+](-c3ccccc3)c(-c3cccc(C)c3)s2)cc1` gave CHT PAM inactive, TMEM16A act inactive, CHT block -15*, TMEM16A inh inactive, CHT block conf 49%* and HEK293 CHT ctr 2.6*.

Source: PubChem BioAssay
